Results published in PubChem BioAssay (NCI).
The panel holds about 83,000 compounds, 20% with a hit somewhere; the sample as a whole holds those more often.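 96-well plates, one dose, 48 hours. Percent growth reported; active if below 10.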 A number with no mark means an inactive call. The source made the active and inactive calls.

Columns and labels:
Test in all cases: NCI-60 one-dose screen, 48 h (100 = growth as untreated, 0 = no growth, -100 = all killed)
Settings in all cases: 10 µM
SK-MEL-2 melanoma = system: SK-MEL-2 melanoma
EKVX NSCLC = system: EKVX NSCLC
SN12C renal = system: SN12C renal
UO-31 renal = system: UO-31 renal
TK-10 renal = system: TK-10 renal
ACHN renal = system: ACHN renal
CAKI-1 renal = system: CAKI-1 renal
A498 renal = system: A498 renal
CCRF-CEM leukemia = system: CCRF-CEM leukemia
MOLT-4 leukemia = system: MOLT-4 leukemia

| SMILES | growth (SK-MEL-2 melanoma) | growth (EKVX NSCLC) | growth (SN12C renal) | growth (UO-31 renal) | growth (TK-10 renal) | growth (ACHN renal) | growth (CAKI-1 renal) | growth (A498 renal) | growth (CCRF-CEM leukemia) | growth (MOLT-4 leukemia) |
| --- | --- | --- | --- | --- | --- | --- | --- | --- | --- | --- |
| CN1C(=O)N(C)C2SC(N/N=C/c3ccc(F)cc3)=NC21 (stereo not given) | 26.5% | 77.2% | 52.5% | 47.7% | 72.4% | 60.1% | 46.3% | 57.6% | 40.3% | 45.4% |
| O=C1NC(=NC23CC4CC(CC(C4)C2)C3)N/C1=C\c1ccc2ncccc2n1 | -94.8% (active) | -22% (active) | 1.63% (active) | -15.8% (active) | 9.19% (active) | -13% (active) | -13.4% (active) | -28.3% (active) | -9.82% (active) | -10.9% (active) |
| COc1cc2c(c(OC)c1OC)C(=O)CC(c1cccc(NC(=O)c3cccc(N)c3)c1)O2 (stereo not given) | 85.2% | 91.9% | 74.3% | 58.6% | 118% | 84.6% | 65.9% | 98.8% | 49.4% | 43.1% |
| CN(C)CCNC(=O)OCCCCOc1cc(O)c2c(=O)cc(-c3ccccc3)oc2c1 | -59.7% (active) | 11.7% | -9.43% (active) | -91.2% (active) | 0.634% (active) | -97.5% (active) | -39.1% (active) | -76.4% (active) | -5.67% (active) | -42.1% (active) |
| COc1ccc(N(C)c2cc(C#N)nc3ccccc23)cc1/C=C/C(=O)NO | -80% (active) | -54.6% (active) | -51.4% (active) | -55.3% (active) | 23.7% | -22.2% (active) | -19.2% (active) | 16.2% | 9.09% (active) | -3.71% (active) |
| N#Cc1ccc(-c2nn(-c3ccc(C(=O)O)cc3)cc2CNc2cc(Cl)cc(Cl)c2)cc1 | 81.7% | 63.3% | 50.9% | 33.2% | 111% | 55.3% | 63% | 103% | 13.7% | 15.8% |
| CC(=O)c1cc(C(=O)c2ccc3c(c2)NC(=O)CO3)n2ccc3ccccc3c12 | 107% | 75% | 86.1% | 59% | 78.2% | 50% | 55.4% | 97.3% | 82.9% | 66.8% |
| Nc1nc(-c2ccccc2)cs1 | 61.6% | 32% | 68.2% | 29% | 83.5% | 59.5% | 69.9% | 94.7% | 43.3% | 35.1% |
| O=C(CNc1nc(-c2ccccc2)cs1)Nc1ccc(Cl)cc1 | -84.1% (active) | -95.3% (active) | -97.2% (active) | -99.8% (active) | -93.9% (active) | -100% (active) | -82.4% (active) | -93.4% (active) | 12.3% | -26.5% (active) |
| CCOC(=O)CNC(=O)CN(Cc1ccccc1)C(=O)[C@@]1(C)CCC[C@]2(C)[C@H]3C[C@H]4C(C(C)C)=C[C@]3(CC[C@H]21)[C@@H]1C(=O)OC(=O)[C@@H]14 | 82.3% | 67.6% | 69% | 65.5% | 90.3% | 57% | 88.3% | 110% | 15.6% | 27.8% |
| COc1ccccc1[C@H]1C(C(=O)c2ccc(O)cc2)C2(N[C@@H]1c1ccccc1)C(=O)Nc1ccc(Br)cc12 (stereo not given in full) | 32.1% | 30% | 25% | 27.9% | 51% | 31.9% | 18.7% | 37.4% | 22% | -9.09% (active) |
| CCOc1ccc2ncc(C#Cc3cncc(C(=O)Nc4ccc(CN5CCN(C)CC5)c(C(F)(F)F)c4)c3)n2n1 | -75.7% (active) | -65.8% (active) | -82.9% (active) | -65.8% (active) | -66.5% (active) | -87% (active) | 30.4% | 15.9% | 7.96% (active) | -8.54% (active) |
| O=C(c1ccccc1)n1ccc(-c2cc3cc(Br)ccc3oc2=O)n1 | 16.8% | -1.71% (active) | 27.4% | 11.7% | 34.7% | 8.46% (active) | 15.2% | 117% | 4.71% (active) | 14.8% |
| COc1ccc(-c2cc(-c3cc(C(=O)c4ccc(Br)cc4)n4ccc(C)cc34)nc(N)c2C#N)cc1 | 107% | 89.8% | 92.9% | 64.3% | 132% | 81.8% | 68.1% | 134% | 98.2% | 101% |
| O=C(N/N=C/c1ccc(-c2cccc([N+](=O)[O-])c2)o1)c1[nH]c2ccc(Br)cc2c1-c1ccccc1 | 22.8% | 54.4% | 3.81% (active) | 38.9% | 40.4% | 22.9% | 21.4% | 77.9% | -2.99% (active) | 4.53% (active) |
| COc1ccc(/C(C)=N/N=C2C(=O)N(C)c3ccc(Br)cc32)cc1S(N)(=O)=O | 81.7% | 56.7% | 68.7% | 65.1% | 105% | 69.3% | 41% | 99.6% | 89.1% | 84.6% |
| O=C(N/N=C/c1ccc(B(O)O)o1)c1[nH]c2ccc(Br)cc2c1-c1ccccc1 | 26.5% | 44.3% | 31.2% | 42.2% | 64.7% | 44.8% | 30% | 76.5% | 3.97% (active) | 16.9% |
| O=C(c1ccc(O)cc1)C1[C@H](c2ccc(Br)cc2)[C@@H](c2ccccc2)NC12C(=O)Nc1ccc(Br)cc12 (stereo not given in full) | -21.1% (active) | 6.1% (active) | -83.5% (active) | -27.3% (active) | -5.38% (active) | 2.27% (active) | 3.36% (active) | 10.9% | 19.7% | 12.4% |
| O=c1[nH]c2ccc(Cl)cc2cc1CSc1ccc(Nc2nccc(-c3ccc(Cl)cc3)n2)cc1 | 99.2% | 82% | 72.9% | 90% | 36.4% | 83.5% | 84.9% | 118% | 74.8% | 46.4% |
| Nc1n[nH]c2cccc(C#Cc3cccc(NC(=O)Nc4cc(C(F)(F)F)cc(C(F)(F)F)c4)c3)c12 | -96.8% (active) | -30.3% (active) | -85.9% (active) | -52.5% (active) | -3.32% (active) | -25.4% (active) | -15.6% (active) | -17.4% (active) | -1.88% (active) | -1.46% (active) |
| CC1=C(c2cc(-c3ccc(Cl)cc3)c(C#N)c(N)n2)C(c2ccccc2)NC(=S)N1 (stereo not given) | 98.6% | 98.6% | 62.2% | 63.5% | 114% | 19.6% | 72.3% | 137% | 7.65% (active) | 6.11% (active) |
| COc1ccc2c(c1)N=C(C(=O)O)/C2=C/c1sc(Nc2ccc(O)cc2)nc1O | 81.6% | 75.1% | 80.9% | 49.4% | 99.2% | 82.2% | 92.1% | 98.2% | 44.3% | 43% |
| COc1ccc(/C=C/C(=O)c2ccc(N3CCN(C)CC3)cc2)c(C(F)(F)F)c1 | 94.6% | 49% | 42.5% | 44.2% | 71.7% | 55.6% | 41.4% | 59.5% | 27.3% | 10.8% |
| CN1CCN(c2ccc(C(=O)/C=C/c3ccc(OC(F)F)cc3)cc2)CC1 | 111% | 80.1% | 26.4% | 31.4% | 63.8% | 65.5% | 65.8% | 51.6% | 21.9% | 0.533% (active) |
| O=C(NO)c1ccc(-c2nc3ccc4[nH]ncc4c3c3c2CCCC3)cc1 | -89.7% (active) | -19.4% (active) | -13.8% (active) | -15.8% (active) | 20.2% | 2.16% (active) | -0.924% (active) | -49.1% (active) | 5.08% (active) | 3.76% (active) |
| COc1cc(C2CC(c3ccc(C)cc3)=Nc3c(N)nc(N)nc3N2)ccc1Oc1nc(Nc2ccc(F)cc2)nc(N(C)C)n1 (stereo not given) | 72.9% | 70.1% | 68.6% | 53.3% | 101% | 47.1% | 49.4% | 96.5% | 47.1% | 13.2% |
